# Experimental data reported in the supplement of paper PMC6555819.
# Tested on: RARa:RXR (NR concentration 270 nM, RXRa partner concentration 90 nM)
# Experiment: PBM binding z-score (relative to random genomic background probes); higher = stronger binding; sequences stand for … in GC…GCGATTGACAGCGTAGAATGAAGG
# Method in brief: (§1)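 For binding z-scores, the reference was random background probes on custom Agilent 4×180K protein-binding microarrays. These arrays were incubated 1 h with ligand-free nuclear receptor dimers in PBS pH 7.4, 2% milk, 0.02% Triton X-100, 1 mM DTT, 0.2 mg/mL BSA and 0.4 mg/ml salmon testes DNA. Fluorescence was scanned after antibody detection of each partner (one per run) and regression-normalized.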
row,Sequence,PBM binding z-score
1,CCTTACGGGTCACGAGGTTATAACACGACGAGCG,5.6
2,GGAACGAGTGCATTCGAGTTGATAGCATGGCGAT,-0.0398
3,TAGCCTCGGTCATGGGCCAGTATACCACGCGAAC,0.0375
4,TCGAGTAGGTTAGGGGCATTGAGAATGGCGTCGA,0.211
5,CCTAGCTGGCCAGGGTCACTCAAGCATTTCGCTT,3.04
6,CCAACTGGGGCATAAGGTTACCATAAGCCAGCCC,1.32
7,CTACCAAGGTGCACAAGGTCGTTGATTACTATTC,1.87
8,TCAGATAGGTAATACAGGTGAAAGTCGGCATCTA,0.619
9,GGAACGAGGGCATTCGAGTTAATAGCATGGCGAT,0.742
10,CCTAGCAGGCCAATCTGAGTCACTCAAGGCTTGA,-0.853
11,CTACCATGGTGAACAAGGTCGTTGATTACTATTC,1.43
12,ATCTCTAGATAAAGATAGTTCAGTGAATGCAAAT,0.29
13,TCTAGTTTGTCACGGAGGTCACACACGACGGGTA,4.55
14,CAAACTAGGTCACCGGAAGGTCAAAGTGCGCATG,7.59
15,TCGAGTAGGTTAGTCGGCGCATTCAGCCAACATA,-0.68
16,CCTAGCAGGCCACTCTGGGTCACTCAAGGCTTGA,1.32
17,TCATATAGGTAAATGCTATGTGAAAGTCCGATCT,0.813
18,AGTCAAAGTTCAGGACGAGGTAACGTCAAGCACG,3.01
19,TGTTAAAGTTCAAAGGTAACGTAAGTATCCACAC,6.35
20,AGAATGAGGTTATTAAGATCACGGAATTGCGGTC,1.86

row,Sequence,PBM binding z-score
1,CCTTACGGGTCACGGACAGGTTATAGCATTTGGA,6.3
2,CTCGAAAGGTCGGTTGAGGTGAGTATTCGGATAA,2.04
3,ACAGACAGGTGATGCAGGTAACTCAGGCTATCAT,-0.107
4,CCATACGGGTCACTCCAGGTTATAGCATCGGAGT,3.54
5,TAGCCTAGGTCAGATCGGGCCATTATACGCTATA,1.33
6,CCCTACGGGTCACTCCAGGTTATAGCATCGGAGT,3.75
7,CCTACTGGGCCAAGGACATTGATCAGTCAAAGCA,-0.237
8,TCTTGTAGATCAAGAAGGTTAAGAAAGCCTGAGT,0.941
9,CCTTACGGGTCACGAGGTTATAGCACGACGAGCG,5.47
10,CTACCAAGGTGAACAAGGCCGTTGATTACTATTC,0.868
11,GCAGACAGGTGAAACGCGGGTAACTCAGGGTGGC,0.318
12,CCAGACAGGTGAGAAGGTATCTCAGCCTCGATTA,0.185
13,CTACCAAGGTGAACAAGGTCGTGGATTACTATTC,2.92
14,CCTTACGGGTCACTCCAGGTTATAGAATCGGAGT,4.11
15,ATCTAAAGGTCGACGAGGTGAGTATACACCGTTT,3.76
16,ATACCTAGGTGATCGTGAGGTCGTTGATACTAAC,2.04
17,TAGTCTAGGTCAGATCGGGCCAGTATACGCTATA,1.54
18,AGTCAAAGTTCATCTAGGTAACGTACGATATGCT,3.95
19,CCGACTGGGGCAGAAAGGTTACCAGACCATCCGG,1.47
20,TCATATAGGTAAATGCTTGGTGAAAGTCCGATCT,0.651

# Tested on: RARa homodimer (NR concentration 270 nM)
# Experiment: as above
# Method in brief: as §1
row,Sequence,PBM binding z-score
1,CCTTACGGGTCACGAGGTTATAACACGACGAGCG,0.574
2,GGAACGAGTGCATTCGAGTTGATAGCATGGCGAT,-1.2
3,TAGCCTCGGTCATGGGCCAGTATACCACGCGAAC,-0.653
4,TCGAGTAGGTTAGGGGCATTGAGAATGGCGTCGA,-0.562
5,CCTAGCTGGCCAGGGTCACTCAAGCATTTCGCTT,-0.133
6,CCAACTGGGGCATAAGGTTACCATAAGCCAGCCC,0.288
7,CTACCAAGGTGCACAAGGTCGTTGATTACTATTC,0.655
8,TCAGATAGGTAATACAGGTGAAAGTCGGCATCTA,1.19
9,GGAACGAGGGCATTCGAGTTAATAGCATGGCGAT,-0.33
10,CCTAGCAGGCCAATCTGAGTCACTCAAGGCTTGA,-0.569
11,CTACCATGGTGAACAAGGTCGTTGATTACTATTC,0.262
12,ATCTCTAGATAAAGATAGTTCAGTGAATGCAAAT,0.981
13,TCTAGTTTGTCACGGAGGTCACACACGACGGGTA,1.86
14,CAAACTAGGTCACCGGAAGGTCAAAGTGCGCATG,2.46
15,TCGAGTAGGTTAGTCGGCGCATTCAGCCAACATA,-0.479
16,CCTAGCAGGCCACTCTGGGTCACTCAAGGCTTGA,-0.337
17,TCATATAGGTAAATGCTATGTGAAAGTCCGATCT,1.29
18,AGTCAAAGTTCAGGACGAGGTAACGTCAAGCACG,1.63
19,TGTTAAAGTTCAAAGGTAACGTAAGTATCCACAC,1.41
20,AGAATGAGGTTATTAAGATCACGGAATTGCGGTC,0.114

row,Sequence,PBM binding z-score
1,CCTTACGGGTCACGGACAGGTTATAGCATTTGGA,2.04
2,CTCGAAAGGTCGGTTGAGGTGAGTATTCGGATAA,0.255
3,ACAGACAGGTGATGCAGGTAACTCAGGCTATCAT,0.231
4,CCATACGGGTCACTCCAGGTTATAGCATCGGAGT,0.63
5,TAGCCTAGGTCAGATCGGGCCATTATACGCTATA,-0.736
6,CCCTACGGGTCACTCCAGGTTATAGCATCGGAGT,0.949
7,CCTACTGGGCCAAGGACATTGATCAGTCAAAGCA,-0.533
8,TCTTGTAGATCAAGAAGGTTAAGAAAGCCTGAGT,0.353
9,CCTTACGGGTCACGAGGTTATAGCACGACGAGCG,0.688
10,CTACCAAGGTGAACAAGGCCGTTGATTACTATTC,-0.304
11,GCAGACAGGTGAAACGCGGGTAACTCAGGGTGGC,-0.909
12,CCAGACAGGTGAGAAGGTATCTCAGCCTCGATTA,0.147
13,CTACCAAGGTGAACAAGGTCGTGGATTACTATTC,0.0898
14,CCTTACGGGTCACTCCAGGTTATAGAATCGGAGT,0.74
15,ATCTAAAGGTCGACGAGGTGAGTATACACCGTTT,1.29
16,ATACCTAGGTGATCGTGAGGTCGTTGATACTAAC,0.311
17,TAGTCTAGGTCAGATCGGGCCAGTATACGCTATA,-0.273
18,AGTCAAAGTTCATCTAGGTAACGTACGATATGCT,1.06
19,CCGACTGGGGCAGAAAGGTTACCAGACCATCCGG,-0.579
20,TCATATAGGTAAATGCTTGGTGAAAGTCCGATCT,1.11
